Rows were chosen to be rich in hits. Some 0.52% of all compounds tested hit in one or more screens of this group.
GAA inhib: qHTS Assay for Inhibitors of Human alpha-Glucosidase as a Potential Chaperone Treatment of Pompe Disease. Lysosomal alpha-glucosidase (Homo sapiens), P10253. purified human GAA, 4-MU-alpha-glucoside fluorescence. Potency, µM (doses to about 76.9 µM), hits mostly inhibitors. 200,000 tested, 0.005% active. AID 1466, 2008
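Compounds are titrated up to 77 uM against 4 nM human enzyme. Substrate 4-methylumbelliferyl-alpha-D-pyranoside (400 uM) reacts 20 min at room temperature in pH 5.0 buffer; liberated 4-methylumbelliferone is read at 440 nm.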
GAA spleen mod: qHTS Assay for Inhibitors and Activators of Human alpha-Glucosidase From Spleen Homogenate. Lysosomal alpha-glucosidase (Homo sapiens), P10253. 240,000 tested, 0.006% active. human spleen homogenate, 4-MU-alpha-glucoside fluorescence. Potency, µM (top dose mostly 79.9 µM), hits mostly inhibitors
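Human spleen homogenate (1 ug) incubated with compounds and 1 mM 4-methylumbelliferyl-alpha-D-glucopyranoside in pH 5.0 citrate/phosphate buffer, 37 C, 40 min. Stopped at pH 10; 4-MU fluorescence (Ex 365/Em 440 nm); AC50 by Hill fit.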
N370S GC mod: qHTS Assay for Inhibitors and Activators of N370S glucocerebrosidase as a Potential Chaperone Treatment of Gaucher Disease | Potency, µM (series often up to 59.4 µM), most hits filed as inhibitors | N370S GC spleen homogenate, 4MU-glucoside fluorescence | 330,000 tested, 0.092% active | AID 2101, 2009 | Lysosomal acid glucosylceramidase (Homo sapiens), P04062
Luc counter: Counterscreen for Luciferase (Kinase-Glo TM) Inhibition; Luciferin 4-monooxygenase (Photuris pensylvanica), Q27757; Kinase-Glo luciferase, ATP luminescence, 8 min; Potency, µM (top dose mostly 38.3 µM), actives largely listed as inhibitors; 200,000 tested, 0.28% active; also: nearly all actives have a fitted effect of over 60% in size
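Compound is pinned into ATP-containing buffer (10 uM ATP, imidazole pH 7.2, 7 mM MgCl2). Kinase-Glo luciferase reagent is then added. Light output is recorded following an 8-min room-temperature incubation.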
Lamin A splicing: qHTS Assay for Modulators of Lamin A Splicing. Potency, µM (highest dose often 46.1 µM), usual class: inhibitors. HeLa LMNA splicing GFP/RFP minigene ratio, 48 h. 200,000 tested, 0.01% active. AID 1487, 2009; active = well fitted inhibition curve with a large enough effect in the signal ratio, with a control signal flat, not every such curve was filed as active; inconclusive = small, poorly fitted or top-dose-only effect, or effect the other way, or a change in a side signal; the % refers to the signal ratio
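S3 HeLa cells stably expressing lamin A-EGFP splicing minigene plus DsRed2, 600 cells/well, 48 h compound exposure at 37C. Laser-scanning cytometry; analysed as GFP (500-530 nm)/RFP (575-640 nm) total intensity ratio; 0.5% DMSO vehicle.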
GAA glycogen: qHTS Assay for Inhibitors and Activators of Human alpha-Glucosidase Cleavage of Glycogen | Lysosomal alpha-glucosidase (Homo sapiens), P10253 | recombinant GAA, glycogen substrate, Amplex Red glucose oxidase fluorescence | Potency, µM (doses to about 76.4 µM), most hits filed as inhibitors | 300,000 tested, 0.38% active;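 also: the screen sought inhibitors and activators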
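Natural-substrate format: glycogen cleavage by 4 nM human enzyme, glucose read by Amplex Red coupling (Ex 573, Em 610 nm). Normalized to enzyme and no-enzyme controls.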
Of the large screens only hits and unclear results are named; the others gave an inactive call. Unless noted, calls follow the shape of the dose curve; as a rule, active = well fitted curve in the direction sought with a large enough effect; inconclusive = small, poorly fitted or top-dose-only effect, or another doubt; inactive = no such curve, though single readings can be large; an effect the other way counts as inactive or inconclusive.

CCCCCN1C=CC(=C2C(=O)c3ccccc3C2=O)C=C1	Luc counter 2.8µM (no result: GAA spleen mod)
COc1ccc(NC(=O)Nc2ccccc2SC)cc1	Luc counter 10µM (no result: Lamin A splicing)
NC(=S)N=Nc1ccc(NN=C(N)N)cc1	GAA glycogen 40µM (no result: GAA inhib, GAA spleen mod, Luc counter, Lamin A splicing)
O=C1C=CC(=Nc2cccc3c(N=C4C=CC(=O)O4)cccc23)O1	none (no result: GAA inhib, GAA spleen mod, N370S GC mod, Lamin A splicing, GAA glycogen)
CCOC(=O)Nc1ccc2c(c1)N(C(=O)CCN(CC)CC)c1ccccc1CC2	none (no result: GAA inhib, GAA spleen mod, Luc counter, Lamin A splicing)
O=C(Nc1ncc([N+](=O)[O-])s1)c1cccs1	N370S GC mod inconclusive (no result: GAA inhib, GAA spleen mod, Luc counter, Lamin A splicing)
COc1ccc2[nH]cc(/C=N/NS(=O)(=O)c3ccc(C)cc3)c2c1	GAA glycogen inconclusive (no result: GAA inhib, Luc counter, Lamin A splicing)
COc1cc(O)ccc1-c1nc2cc(C)ccn2c1Nc1ccccc1C	GAA glycogen 13µM (no result: GAA inhib, GAA spleen mod, N370S GC mod, Luc counter, Lamin A splicing)
OCC1(CO)COC(c2ccccc2)=N1	Lamin A splicing inconclusive (no result: GAA spleen mod)
CC(C)/C(=N/[N+](C)(C)C)c1ccccc1	none (no result: GAA inhib, GAA spleen mod, N370S GC mod, Lamin A splicing, GAA glycogen)
CCCCn1c(SCC(=O)c2ccc(O)c(O)c2)nc2ccsc2c1=O	Lamin A splicing inconclusive, GAA glycogen 28µM
CCCn1c(-c2ccc(F)cc2)nc2c(NCCCN(CC)CC)nc(C)nc21	none (no result: GAA inhib, Lamin A splicing, GAA glycogen)
CCOC(=O)Nc1ccc2c(c1)N(C(=O)CN(CC)CC)c1ccccc1CC2	GAA glycogen 8.9µM (no result: GAA inhib, GAA spleen mod, Luc counter, Lamin A splicing)
O=C(CCCn1c(SCC(=O)NC2CCCCC2)nc2ccccc2c1=O)NCC1CCCO1 (stereo unspecified)	none
CCOc1ccc(-c2cc3nc(C4CCN(C(=O)OC(C)(C)C)CC4)c(C(=O)Nc4ccc(C)cc4Cl)cn3n2)cc1	none (no result: GAA inhib, GAA spleen mod, N370S GC mod, Luc counter, Lamin A splicing)
O=c1c(=Nc2ccccc2O)c(=O)c2ccccc12	GAA glycogen 8.9µM
O=c1c(OC2OC(CO)C(O)C(O)C2O)c(-c2ccc(O)c(O)c2)oc2cc(O)cc(O)c12 (stereo unspecified)	GAA glycogen 13µM
CCOC(=O)Nc1ccc2c(c1)Nc1ccccc1S2	Lamin A splicing inconclusive, GAA glycogen 14µM
O=C(c1ccc2ccccc2c1)N1CCN(c2ccc(O)cc2)CC1	Lamin A splicing inconclusive, GAA glycogen 17.6µM
CCc1cc2c(Nc3ccc(O)cc3)nc(C)nc2s1	N370S GC mod 20µM (no result: GAA inhib, GAA spleen mod, Luc counter, Lamin A splicing, GAA glycogen)
CCOC(=O)N1CCN(c2ccc(Cl)cc2)CC1	none
COc1cc(OC)cc(C(=O)Nc2ccc(-n3cnnn3)c(C)c2)c1	Luc counter 14µM
COc1ccc(NC(=O)c2cc(-c3ccc(C)o3)nc3ccccc23)cc1OC	Luc counter 6.31µM
Cc1cc(NS(=O)(=O)c2ccccc2)cc(Cl)c1O	Lamin A splicing inconclusive, GAA glycogen 20µM
O=C(/C=C/c1ccc(Br)cc1)NC(=O)c1ccccc1O	Lamin A splicing inconclusive
C[C@@]12CCC(=O)C=C1CC[C@H]1C2[C@@H](O)C[C@]2(C)[C@@H]1CC[C@@]2(O)C(=O)CO (stereo partly specified)	none (no result: GAA inhib, GAA spleen mod, N370S GC mod, Lamin A splicing, GAA glycogen)
CC(C)(C)Nc1oc(-c2ccccc2)nc1-c1ccccc1	none (no result: GAA inhib, Lamin A splicing, GAA glycogen)
O=C1OCC(CO)(CO)N=C1NNc1ccc(Cl)c(Cl)c1	GAA glycogen 35µM
CC(C)C(C)NC(=O)CSc1nc2scc(-c3ccco3)c2c(=O)n1-c1ccccc1 (stereo unspecified)	N370S GC mod 1.1µM
O=C(Nc1ccccc1)c1ccc(CSc2ccccn2)cc1	Luc counter 11µM
N#Cc1ccc(-c2csc(NNC(=O)c3ccc(Br)cc3)n2)cc1	GAA glycogen inconclusive
CCOC(=O)c1ccc(NC(=O)c2ccc3c(c2)NC(=O)c2ccccc2S3)cc1	none (no result: GAA inhib, GAA spleen mod, N370S GC mod, Luc counter, Lamin A splicing)
COc1cc(NC(=O)c2ccccc2-n2cnnn2)cc(OC)c1	none (no result: GAA inhib, GAA spleen mod, Luc counter, Lamin A splicing, GAA glycogen)
O=S(=O)(c1ccc(OCC(O)CN2CCN(c3ccccc3)CC2)cc1)N1CCOCC1 (stereo unspecified)	none
